Drawing on publication PMC7862700, “An all-to-all approach to the identification of sequence-specific readers for epigenetic DNA modifications on cytosine”, this text covers binding signal for one sequence.

Assay in all cases: DAPPL (digital affinity profiling via proximity ligation, sequencing); 10 mM Tris-HCl pH 7.5, 50 mM NaCl, 1 mM DTT, 4% glycerol, room temperature, 30 min; GST-TFs on glutathione beads, 16-mer random dsDNA library, 0.1% formaldehyde crosslink after washing; high values mean tight binding
The target in one experiment is T1, FLI1 (Homo sapiens, UniProt Q01543 1-452).
T1 sequence: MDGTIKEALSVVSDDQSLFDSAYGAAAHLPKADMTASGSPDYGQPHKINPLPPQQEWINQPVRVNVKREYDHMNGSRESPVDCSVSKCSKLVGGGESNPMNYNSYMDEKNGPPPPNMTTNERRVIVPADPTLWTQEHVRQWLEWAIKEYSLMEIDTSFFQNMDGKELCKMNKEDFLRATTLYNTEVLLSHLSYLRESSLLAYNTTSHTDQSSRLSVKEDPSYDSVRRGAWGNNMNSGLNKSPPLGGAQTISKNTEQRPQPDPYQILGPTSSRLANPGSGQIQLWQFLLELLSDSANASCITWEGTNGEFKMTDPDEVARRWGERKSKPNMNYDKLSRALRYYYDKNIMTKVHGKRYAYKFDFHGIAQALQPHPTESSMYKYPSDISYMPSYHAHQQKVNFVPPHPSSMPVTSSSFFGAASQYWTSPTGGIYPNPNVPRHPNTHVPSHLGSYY
Conditions: protein: recombinant; tags: N-terminal GST; dsDNA, one strand shown. The method in brief:
(§1)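 Binding signal is given per hexamer as its read frequency for a factor divided by its frequency in the tag-only sample. GST-fused human transcription factors were expressed in yeast, captured on glutathione beads, barcoded with DNA and pooled with that sample, then incubated with 200 nmole of a 16-mer random double-stranded DNA library in Tris/NaCl/DTT/glycerol buffer for 30 min at room temperature. The pools were then washed, crosslinked, proximity-ligated, amplified by PCR and sequenced on an Illumina NextSeq500.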

The target in a further experiment is T2, ELK1 (Homo sapiens, UniProt P19419 1-428).
T2 sequence: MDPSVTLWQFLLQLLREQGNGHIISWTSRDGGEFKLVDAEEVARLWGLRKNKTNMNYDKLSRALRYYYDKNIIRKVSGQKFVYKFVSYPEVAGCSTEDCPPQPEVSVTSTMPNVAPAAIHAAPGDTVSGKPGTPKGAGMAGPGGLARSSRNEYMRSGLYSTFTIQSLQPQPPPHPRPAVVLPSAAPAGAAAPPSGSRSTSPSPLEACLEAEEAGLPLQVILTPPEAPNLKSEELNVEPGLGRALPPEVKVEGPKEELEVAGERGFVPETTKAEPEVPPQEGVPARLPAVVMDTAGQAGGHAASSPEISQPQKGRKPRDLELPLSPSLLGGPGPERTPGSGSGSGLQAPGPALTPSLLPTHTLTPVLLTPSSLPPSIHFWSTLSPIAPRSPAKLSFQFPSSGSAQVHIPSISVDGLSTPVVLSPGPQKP
Conditions: protein: recombinant; tags: N-terminal GST; dsDNA, one strand shown. The method in brief:
as §1

Another experiment addresses T3, GABPA (Homo sapiens, UniProt Q06546 1-454).
T3 sequence: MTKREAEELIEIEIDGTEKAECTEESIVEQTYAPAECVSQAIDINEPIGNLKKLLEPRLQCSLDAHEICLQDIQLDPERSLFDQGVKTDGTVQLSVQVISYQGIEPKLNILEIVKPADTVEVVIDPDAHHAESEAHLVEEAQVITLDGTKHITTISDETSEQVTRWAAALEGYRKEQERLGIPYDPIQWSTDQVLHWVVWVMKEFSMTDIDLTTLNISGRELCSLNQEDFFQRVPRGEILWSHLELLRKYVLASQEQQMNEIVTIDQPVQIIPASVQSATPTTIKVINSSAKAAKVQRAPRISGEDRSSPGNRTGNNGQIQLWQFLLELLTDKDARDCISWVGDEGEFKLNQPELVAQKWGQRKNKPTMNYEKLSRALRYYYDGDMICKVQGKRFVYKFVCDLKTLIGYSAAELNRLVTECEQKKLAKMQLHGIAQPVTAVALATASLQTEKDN
Conditions: protein: recombinant; tags: N-terminal GST; dsDNA, one strand shown. Put shortly:
as §1

Another experiment deals with T4, ERG (Homo sapiens, UniProt P11308 1-479).
T4 sequence: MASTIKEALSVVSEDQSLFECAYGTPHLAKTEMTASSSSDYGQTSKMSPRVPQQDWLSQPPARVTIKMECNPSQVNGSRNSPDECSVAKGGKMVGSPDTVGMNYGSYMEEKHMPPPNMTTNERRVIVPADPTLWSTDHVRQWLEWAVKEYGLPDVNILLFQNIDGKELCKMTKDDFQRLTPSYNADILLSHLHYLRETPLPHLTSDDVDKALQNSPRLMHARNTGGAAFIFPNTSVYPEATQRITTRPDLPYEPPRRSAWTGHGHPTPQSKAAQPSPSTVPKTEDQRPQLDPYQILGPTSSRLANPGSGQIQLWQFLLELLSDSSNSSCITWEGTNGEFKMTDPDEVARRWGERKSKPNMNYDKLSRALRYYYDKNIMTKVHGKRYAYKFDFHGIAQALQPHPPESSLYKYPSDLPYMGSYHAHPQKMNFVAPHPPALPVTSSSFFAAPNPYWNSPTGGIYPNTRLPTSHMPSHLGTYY
Conditions: protein: recombinant; tags: N-terminal GST; dsDNA, one strand shown. The method in brief:
as §1

For a further experiment, the target named is ELF1 (Homo sapiens, UniProt P32519 1-619). Conditions: protein: recombinant; tags: N-terminal GST; dsDNA, one strand shown. Put shortly:
as §1

Another experiment addresses T5, EHF (Homo sapiens, UniProt Q9NZC4 1-300).
T5 sequence: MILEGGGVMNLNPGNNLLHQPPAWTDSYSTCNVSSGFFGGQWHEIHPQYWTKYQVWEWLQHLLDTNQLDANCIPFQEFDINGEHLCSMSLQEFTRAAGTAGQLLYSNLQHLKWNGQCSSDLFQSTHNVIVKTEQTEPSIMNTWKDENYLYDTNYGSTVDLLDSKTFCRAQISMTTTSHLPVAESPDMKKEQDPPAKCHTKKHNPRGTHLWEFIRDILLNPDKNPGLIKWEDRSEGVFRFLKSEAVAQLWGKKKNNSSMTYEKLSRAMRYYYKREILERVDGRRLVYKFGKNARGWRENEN
Particulars: protein: recombinant; tags: N-terminal GST; dsDNA, one strand shown. Put shortly: as §1

Another experiment concerns the target SPI1 (Homo sapiens, UniProt P17947 1-270). Particulars: protein: recombinant; tags: N-terminal GST; dsDNA, one strand shown. Put shortly:
as §1

Another experiment has as its target SPIB (Homo sapiens, UniProt Q01892 1-262). Particulars: protein: recombinant; tags: N-terminal GST; dsDNA, one strand shown. The method in brief:
as §1

In a further experiment the target is T6, ELK3 (Homo sapiens, UniProt P41970 1-407).
T6 sequence: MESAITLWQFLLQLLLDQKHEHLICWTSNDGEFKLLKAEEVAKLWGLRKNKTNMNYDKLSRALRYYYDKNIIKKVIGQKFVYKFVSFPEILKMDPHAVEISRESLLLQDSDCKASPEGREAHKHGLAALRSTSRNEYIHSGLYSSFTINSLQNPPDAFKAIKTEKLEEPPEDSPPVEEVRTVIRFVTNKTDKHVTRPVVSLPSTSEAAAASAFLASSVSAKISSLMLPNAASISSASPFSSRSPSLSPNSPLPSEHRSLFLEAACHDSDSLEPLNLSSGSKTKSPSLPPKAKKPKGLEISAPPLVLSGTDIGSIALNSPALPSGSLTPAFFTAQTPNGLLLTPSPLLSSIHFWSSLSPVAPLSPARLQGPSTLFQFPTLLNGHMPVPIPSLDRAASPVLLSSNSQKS
Conditions: protein: recombinant; tags: N-terminal GST; dsDNA, one strand shown. The method in brief: as §1

A further experiment addresses T7, FEV (Homo sapiens, UniProt Q99581 1-238).
T7 sequence: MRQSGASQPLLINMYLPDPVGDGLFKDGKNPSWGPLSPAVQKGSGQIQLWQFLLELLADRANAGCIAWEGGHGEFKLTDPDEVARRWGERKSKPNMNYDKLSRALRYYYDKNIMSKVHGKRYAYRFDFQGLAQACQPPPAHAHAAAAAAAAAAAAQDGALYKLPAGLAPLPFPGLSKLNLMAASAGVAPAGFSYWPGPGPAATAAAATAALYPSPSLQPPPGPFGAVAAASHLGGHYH
Conditions: protein: recombinant; tags: N-terminal GST; dsDNA, one strand shown. Put shortly: as §1

For another experiment, the target named is ETV5 (Homo sapiens, UniProt P41161 1-510). Conditions: protein: recombinant; tags: N-terminal GST; dsDNA, one strand shown. The method in brief: as §1
The target in the next experiment is HSF1 (Homo sapiens, UniProt Q00613 1-529). Particulars: protein: recombinant; tags: N-terminal GST; chain copies: 3; dsDNA, one strand shown. The method in brief:
as §1

A further experiment concerns the target T8, SPIC (Homo sapiens, UniProt Q8N5J4 1-248).
T8 sequence: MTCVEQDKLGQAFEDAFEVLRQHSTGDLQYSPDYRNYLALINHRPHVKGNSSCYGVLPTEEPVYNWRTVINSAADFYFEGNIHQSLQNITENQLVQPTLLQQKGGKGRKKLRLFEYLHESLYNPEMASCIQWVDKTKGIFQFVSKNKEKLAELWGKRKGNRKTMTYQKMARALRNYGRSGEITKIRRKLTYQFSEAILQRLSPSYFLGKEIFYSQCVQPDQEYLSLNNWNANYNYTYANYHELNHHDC
Conditions: protein: recombinant; tags: N-terminal GST; dsDNA, one strand shown. The method in brief: as §1

The next experiment addresses ELF4 (Homo sapiens, UniProt Q99607 1-663). Particulars: protein: recombinant; tags: N-terminal GST; dsDNA, one strand shown. Put shortly: as §1
A further experiment has as its target T9, ELK4 (Homo sapiens, UniProt P28324-2 1-405).
T9 sequence: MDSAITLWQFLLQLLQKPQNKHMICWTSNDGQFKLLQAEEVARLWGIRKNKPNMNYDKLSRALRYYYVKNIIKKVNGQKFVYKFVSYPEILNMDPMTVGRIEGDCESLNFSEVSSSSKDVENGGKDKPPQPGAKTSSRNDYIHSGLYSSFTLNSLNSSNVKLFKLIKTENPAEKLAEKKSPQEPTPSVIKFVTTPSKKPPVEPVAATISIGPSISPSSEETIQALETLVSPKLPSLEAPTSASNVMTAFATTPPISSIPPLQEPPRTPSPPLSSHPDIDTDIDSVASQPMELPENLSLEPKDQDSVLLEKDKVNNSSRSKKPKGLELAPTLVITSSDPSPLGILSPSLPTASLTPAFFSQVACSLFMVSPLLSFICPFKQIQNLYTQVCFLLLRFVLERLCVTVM
Particulars: protein: recombinant; tags: N-terminal GST; dsDNA, one strand shown. Put shortly: as §1

For the next experiment, the target named is T10, ETV2 (Homo sapiens, UniProt O00321 1-342).
T10 sequence: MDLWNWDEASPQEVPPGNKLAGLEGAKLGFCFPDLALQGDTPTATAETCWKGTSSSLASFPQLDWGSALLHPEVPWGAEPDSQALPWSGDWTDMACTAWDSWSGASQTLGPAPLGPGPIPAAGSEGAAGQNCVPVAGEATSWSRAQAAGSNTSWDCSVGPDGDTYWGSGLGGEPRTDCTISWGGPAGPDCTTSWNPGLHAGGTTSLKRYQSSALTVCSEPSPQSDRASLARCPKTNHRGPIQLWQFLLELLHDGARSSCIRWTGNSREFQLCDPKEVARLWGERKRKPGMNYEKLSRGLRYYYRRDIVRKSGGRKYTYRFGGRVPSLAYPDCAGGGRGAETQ
Particulars: protein: recombinant; tags: N-terminal GST; dsDNA, one strand shown. The method in brief:
as §1

The target of the next experiment is T11, ELF3 (Homo sapiens, UniProt P78545 1-371).
T11 sequence: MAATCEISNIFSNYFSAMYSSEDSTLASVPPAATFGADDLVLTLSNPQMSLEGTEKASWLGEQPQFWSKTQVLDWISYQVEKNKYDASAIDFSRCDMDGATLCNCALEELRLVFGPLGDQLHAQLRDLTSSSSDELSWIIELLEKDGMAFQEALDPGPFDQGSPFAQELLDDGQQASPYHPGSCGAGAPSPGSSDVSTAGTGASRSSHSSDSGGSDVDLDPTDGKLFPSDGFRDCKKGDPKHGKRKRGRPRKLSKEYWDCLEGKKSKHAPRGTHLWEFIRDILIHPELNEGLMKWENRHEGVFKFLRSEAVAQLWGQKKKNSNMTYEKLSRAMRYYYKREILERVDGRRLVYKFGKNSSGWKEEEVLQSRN
Particulars: protein: recombinant; tags: N-terminal GST; dsDNA, one strand shown. The method in brief: as §1

The target in a further experiment is CRX (Homo sapiens, UniProt O43186 1-299). Conditions: protein: recombinant; tags: N-terminal GST; dsDNA, one strand shown. Put shortly: as §1
Another experiment addresses ETV1 (Homo sapiens, UniProt P50549 1-477). Conditions: protein: recombinant; tags: N-terminal GST; dsDNA, one strand shown. The method in brief:
as §1

Chain of ELF1 (P32519 whole entry): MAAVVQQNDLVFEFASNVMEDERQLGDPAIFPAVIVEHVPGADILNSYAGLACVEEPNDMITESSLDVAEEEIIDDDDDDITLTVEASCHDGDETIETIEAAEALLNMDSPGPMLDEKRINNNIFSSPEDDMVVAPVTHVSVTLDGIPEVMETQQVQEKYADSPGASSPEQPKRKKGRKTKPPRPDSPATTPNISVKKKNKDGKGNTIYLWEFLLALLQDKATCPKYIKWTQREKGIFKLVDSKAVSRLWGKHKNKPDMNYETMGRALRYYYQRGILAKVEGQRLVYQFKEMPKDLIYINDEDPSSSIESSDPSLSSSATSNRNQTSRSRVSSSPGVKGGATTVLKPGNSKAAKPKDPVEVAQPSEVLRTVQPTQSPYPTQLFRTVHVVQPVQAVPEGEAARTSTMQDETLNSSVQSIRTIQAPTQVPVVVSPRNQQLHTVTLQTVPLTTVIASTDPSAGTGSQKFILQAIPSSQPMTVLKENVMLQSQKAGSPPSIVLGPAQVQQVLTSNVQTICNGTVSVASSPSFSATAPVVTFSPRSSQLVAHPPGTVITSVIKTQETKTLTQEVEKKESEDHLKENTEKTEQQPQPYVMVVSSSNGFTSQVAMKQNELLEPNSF
Chain of HSF1 (Q00613 whole entry): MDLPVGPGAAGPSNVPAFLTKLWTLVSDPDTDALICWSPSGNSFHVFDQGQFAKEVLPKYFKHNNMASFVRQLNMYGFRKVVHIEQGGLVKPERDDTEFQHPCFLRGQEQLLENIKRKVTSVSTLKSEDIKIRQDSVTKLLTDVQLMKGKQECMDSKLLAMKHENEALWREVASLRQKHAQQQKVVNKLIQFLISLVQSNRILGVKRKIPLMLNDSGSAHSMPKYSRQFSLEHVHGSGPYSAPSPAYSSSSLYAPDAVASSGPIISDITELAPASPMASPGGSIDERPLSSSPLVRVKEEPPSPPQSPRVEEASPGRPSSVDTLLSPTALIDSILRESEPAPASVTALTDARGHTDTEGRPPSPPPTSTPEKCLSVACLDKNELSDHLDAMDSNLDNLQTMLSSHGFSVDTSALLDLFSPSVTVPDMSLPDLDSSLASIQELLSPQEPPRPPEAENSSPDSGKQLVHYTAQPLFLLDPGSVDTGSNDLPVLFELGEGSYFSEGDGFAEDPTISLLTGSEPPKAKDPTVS
Chain of SPIB (Q01892 whole entry): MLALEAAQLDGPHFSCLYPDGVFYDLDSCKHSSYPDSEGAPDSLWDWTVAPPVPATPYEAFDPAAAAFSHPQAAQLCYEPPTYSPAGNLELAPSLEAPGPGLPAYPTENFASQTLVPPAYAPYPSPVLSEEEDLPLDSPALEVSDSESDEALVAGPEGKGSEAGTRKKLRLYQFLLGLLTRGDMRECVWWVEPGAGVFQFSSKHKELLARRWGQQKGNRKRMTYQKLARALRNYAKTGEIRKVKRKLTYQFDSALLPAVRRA
Chain of ETV5 (P41161 whole entry): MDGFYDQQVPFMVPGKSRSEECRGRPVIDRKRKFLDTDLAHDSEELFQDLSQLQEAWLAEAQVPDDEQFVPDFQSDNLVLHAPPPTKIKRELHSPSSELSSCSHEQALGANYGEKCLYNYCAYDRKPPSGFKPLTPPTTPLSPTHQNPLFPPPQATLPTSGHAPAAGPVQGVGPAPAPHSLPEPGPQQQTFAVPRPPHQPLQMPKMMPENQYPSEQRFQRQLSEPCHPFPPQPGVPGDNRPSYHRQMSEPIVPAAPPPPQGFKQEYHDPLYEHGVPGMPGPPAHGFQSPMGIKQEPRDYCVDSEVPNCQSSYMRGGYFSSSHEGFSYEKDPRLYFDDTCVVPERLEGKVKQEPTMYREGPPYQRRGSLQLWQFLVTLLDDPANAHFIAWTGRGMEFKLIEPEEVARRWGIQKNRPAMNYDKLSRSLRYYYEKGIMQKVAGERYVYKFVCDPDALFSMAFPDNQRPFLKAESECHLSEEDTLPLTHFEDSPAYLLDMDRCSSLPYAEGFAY
Chain of ELF4 (Q99607 whole entry): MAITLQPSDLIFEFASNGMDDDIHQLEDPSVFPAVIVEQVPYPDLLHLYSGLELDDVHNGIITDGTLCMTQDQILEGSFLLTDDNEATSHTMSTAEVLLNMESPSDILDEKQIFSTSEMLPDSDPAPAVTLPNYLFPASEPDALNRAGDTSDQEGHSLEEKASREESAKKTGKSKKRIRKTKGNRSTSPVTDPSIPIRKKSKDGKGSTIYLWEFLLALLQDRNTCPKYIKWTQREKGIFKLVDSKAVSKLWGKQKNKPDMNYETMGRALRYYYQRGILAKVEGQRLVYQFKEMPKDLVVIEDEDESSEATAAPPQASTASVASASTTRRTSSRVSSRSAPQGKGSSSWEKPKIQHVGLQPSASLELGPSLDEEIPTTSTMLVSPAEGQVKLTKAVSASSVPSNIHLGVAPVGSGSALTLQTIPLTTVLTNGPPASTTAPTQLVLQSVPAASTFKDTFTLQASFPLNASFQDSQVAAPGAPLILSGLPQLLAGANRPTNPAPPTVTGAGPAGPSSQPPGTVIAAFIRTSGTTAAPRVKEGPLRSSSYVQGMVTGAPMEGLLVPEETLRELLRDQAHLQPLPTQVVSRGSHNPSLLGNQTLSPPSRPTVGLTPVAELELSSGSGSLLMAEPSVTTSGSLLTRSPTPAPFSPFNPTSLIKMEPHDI
Chain of CRX (O43186 whole entry): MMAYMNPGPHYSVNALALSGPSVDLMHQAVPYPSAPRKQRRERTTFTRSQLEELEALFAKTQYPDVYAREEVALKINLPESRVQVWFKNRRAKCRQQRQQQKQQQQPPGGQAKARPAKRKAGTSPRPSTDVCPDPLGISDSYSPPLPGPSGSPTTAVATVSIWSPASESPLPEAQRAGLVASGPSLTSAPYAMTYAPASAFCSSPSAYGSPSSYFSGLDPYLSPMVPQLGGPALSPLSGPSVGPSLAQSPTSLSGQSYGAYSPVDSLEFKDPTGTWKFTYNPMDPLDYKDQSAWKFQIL
Chain of ETV1 (P50549 whole entry): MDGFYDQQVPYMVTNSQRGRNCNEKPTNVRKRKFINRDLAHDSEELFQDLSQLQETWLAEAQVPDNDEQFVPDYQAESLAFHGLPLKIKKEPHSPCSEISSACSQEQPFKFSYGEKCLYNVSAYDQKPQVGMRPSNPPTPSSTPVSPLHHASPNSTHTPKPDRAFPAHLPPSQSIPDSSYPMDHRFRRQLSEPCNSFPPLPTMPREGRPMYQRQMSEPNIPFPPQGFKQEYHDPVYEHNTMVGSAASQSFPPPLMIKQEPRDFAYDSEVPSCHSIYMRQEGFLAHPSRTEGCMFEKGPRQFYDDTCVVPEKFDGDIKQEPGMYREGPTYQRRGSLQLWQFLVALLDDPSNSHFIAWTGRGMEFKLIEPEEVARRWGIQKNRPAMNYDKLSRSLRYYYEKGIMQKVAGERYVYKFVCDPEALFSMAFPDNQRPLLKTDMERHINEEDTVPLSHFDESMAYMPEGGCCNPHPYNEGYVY

CCCCCA: the binding signal with FLI1 was 1.23 fold enrichment (6-mer frequency, TF over GST control); with ELK1 it was 1.18 fold enrichment (6-mer frequency, TF over GST control); with GABPA it was 1.23 fold enrichment (6-mer frequency, TF over GST control); in the experiment with ERG, 1.17 fold enrichment (6-mer frequency, TF over GST control); with ELF1, 1.2 fold enrichment (6-mer frequency, TF over GST control); in the experiment with EHF, 1.27 fold enrichment (6-mer frequency, TF over GST control). Also, the binding signal with SPI1 was 1.23 fold enrichment (6-mer frequency, TF over GST control); with SPIB, 1.27 fold enrichment (6-mer frequency, TF over GST control); in the experiment with ELK3 it was 1.06 fold enrichment (6-mer frequency, TF over GST control); in the experiment with FEV, 1.21 fold enrichment (6-mer frequency, TF over GST control); in the experiment with ETV5, 1.19 fold enrichment (6-mer frequency, TF over GST control); with HSF1, 1.06 fold enrichment (6-mer frequency, TF over GST control). Besides, the binding signal with SPIC was 1.16 fold enrichment (6-mer frequency, TF over GST control); with ELF4, 1.2 fold enrichment (6-mer frequency, TF over GST control); with ELK4 it was 1.19 fold enrichment (6-mer frequency, TF over GST control); in the experiment with ETV2, 1.4 fold enrichment (6-mer frequency, TF over GST control); with ELF3, 1.3 fold enrichment (6-mer frequency, TF over GST control); with CRX, 1.02 fold enrichment (6-mer frequency, TF over GST control). In addition, the binding signal with ETV1 is 1.18 fold enrichment (6-mer frequency, TF over GST control).
